# From PubChem BioAssay AID624417 (National Center for Advancing Translational Sciences (NCATS), 2012)
# About 6,400 (1.6%) of roughly 410,000 compounds were called active. Roughly 20% stayed inconclusive and do not appear here. Calls come from the whole dose curve; as a rule, active = well fitted inhibition curve with a large enough effect; inconclusive = small, poorly fitted or top-dose-only effect; inactive = no such curve, though single readings can be large or run the other way. For the sample, actives were picked, then their nearest neighbours and some compounds at random.
# Target: Glucagon-like peptide 1 receptor (Homo sapiens) (UniProt P43220)
# Test: qHTS of GLP-1 Receptor Inverse Agonists (Inhibition Mode); note: nearly all actives have a fitted effect of over 55% in size
# Conditions: HEK293 GLP-1R CRE-luciferase, luminescence, 24 h, GLP-1R form is constitutively active; series mostly up to 38.3 µM; activity change, negative = inhibition: at the top concentration
# How it was run: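 Readout was luciferase luminescence, measured 12 min after detection reagent at room temperature. Beforehand, GLP-1R reporter HEK293 cells had sat 12 h, then received compounds for 24 hr at 37 deg C.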
# % is set by controls: 0 for no effect and ±100 for the full control effect; potency is the fitted concentration of half-maximal effect.
# Chain of Glucagon-like peptide 1 receptor (Homo sapiens) (P43220 whole entry, looked up): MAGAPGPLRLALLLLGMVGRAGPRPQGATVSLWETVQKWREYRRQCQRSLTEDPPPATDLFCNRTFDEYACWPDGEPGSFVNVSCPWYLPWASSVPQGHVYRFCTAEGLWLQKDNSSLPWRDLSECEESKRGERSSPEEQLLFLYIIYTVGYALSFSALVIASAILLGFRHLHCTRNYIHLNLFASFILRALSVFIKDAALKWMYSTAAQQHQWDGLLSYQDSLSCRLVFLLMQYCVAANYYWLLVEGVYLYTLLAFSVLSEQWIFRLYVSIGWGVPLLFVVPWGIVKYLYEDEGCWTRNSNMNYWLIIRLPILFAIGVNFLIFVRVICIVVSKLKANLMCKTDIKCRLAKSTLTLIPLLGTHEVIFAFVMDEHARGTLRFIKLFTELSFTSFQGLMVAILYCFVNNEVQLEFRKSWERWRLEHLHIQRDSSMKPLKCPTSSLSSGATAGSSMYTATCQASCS
Compound,"activity change, negative = inhibition",Potency
CN(C)CCNC(=O)/C(=C/c1cccc([N+](=O)[O-])c1)NC(=O)c1ccccc1,4.47% (inactive),
Cc1cccc(NS(=O)(=O)c2ccc(C)c(C(=O)NCC(c3ccccc3)N(C)C)c2)c1 (stereo unspecified),,3.98 µM (active)
Cn1cnc(S(=O)(=O)N2C[C@@H](O)COC[C@@H]3O[C@H](CC(=O)NC4CCC4)CC[C@H]32)c1,5.42% (inactive),
CC1CCCN(CC(O)COCc2ccccc2)C1 (stereo unspecified),-6.19% (inactive),
CCN1CCN(CCCCOc2ccccc2F)CC1,0.199% (inactive),
O=C(O)c1ccccc1-c1cccc2nncn12,12% (inactive),
CC(=O)Nc1c(-c2ccc(C)cc2)nc2ccc(Cl)cn12,28.1% (inactive),
COc1ccc(NC(=O)N(C)C[C@H]2Oc3ncc(C#C[C@@H](C)O)cc3C(=O)N([C@H](C)CO)C[C@H]2C)cc1,19.3% (inactive),
CCc1nc2c(OCC(N)=O)cccn2c1N(C)C(=O)c1ccc(OC)cc1,,inactive
COc1ccc(-c2cn3cccnc3n2)cc1,20.6% (inactive),
CCOc1ccc(CCNC(=O)COC(=O)c2ccc(C)c(S(=O)(=O)N3CCOCC3)c2)cc1OCC,3.97% (inactive),
CCOC(=O)C1(C)CCCN(C(=O)c2ccc(F)c(Cl)c2)C1 (stereo unspecified),10.9% (inactive),
Cc1cccc(N2CCN(C(=O)c3ccc4c(c3)CCN4S(=O)(=O)c3ccccc3)CC2)c1C,,7.94 µM (active)
Cn1c2ccccc2c2c(C(=O)N3CCN(c4ccc(F)cc4)CC3)cn(C3CCCC3)c(=O)c21,,10 µM (active)
CCCOc1ccc(NC(=O)CC2C(=O)N(C)C(=S)N2Cc2ccc3c(c2)OCO3)cc1 (stereo unspecified),,10 µM (active)
COCCNC(=S)N/N=C/c1c(C)[nH]c2ccccc12,-22.1% (inactive),
CC(=O)c1nn(-c2ccccc2)c(=Nc2ccccc2)cc1C,1.43% (inactive),
Cc1ccc2nc(CNC(=O)c3ccccc3)[nH]c2c1,-8.76% (inactive),
Cc1cccc(NS(=O)(=O)c2ccc(C)c(C(N)=O)c2)c1,8.25% (inactive),
COc1cccc(C(NC(C)=O)c2nc(-c3ccccc3OC)cs2)c1 (stereo unspecified),-12.1% (inactive),
CCc1ccc(Nc2ncc3c(n2)CC(c2ccco2)CC3=O)cc1 (stereo unspecified),16% (inactive),

Compound,"activity change, negative = inhibition",Potency
COCCNC(=S)N(Cc1cccnc1)Cc1ccc(OC)c(OC)c1,14.6% (inactive),
Cc1ccc(Cl)cc1NC(=O)CSc1nc2ccccc2nc1Cc1ccccc1,-6.16% (inactive),
O=NN(CCCl)C(=O)NCCc1cccc[n+]1[O-],13.9% (inactive),
O=C(CN1CCCCCC1)Nc1ccc(Br)cc1Br,,10 µM (active)
O=C(NCCSCc1ccccc1)c1ccc(Cl)c(S(=O)(=O)N2CCOCC2)c1,,11.2 µM (active)
C[C@H](CO)N1C[C@H](C)[C@@H](CN(C)C(=O)c2cccc(F)c2)Oc2cc(-c3cncnc3)ccc2S1(=O)=O,18% (inactive),
COc1ccc(CC(=O)Nc2nc(-c3ccc(F)c(F)c3)cs2)cc1OC,,3.98 µM (active)
O=C(c1ccco1)N1CCN(Cc2cccc(C(F)(F)F)c2)CC1,-16.9% (inactive),
CC1CCCCN1C(=S)NCc1ccccc1 (stereo unspecified),0% (inactive),
CC=CCn1c(SCCCc2ccccc2)nc2c1c(=O)[nH]c(=O)n2C,9.86% (inactive),
COc1ccc(CNC(=O)[C@H](Cc2c[nH]c3ccccc23)NC(C)=O)cc1OC,11% (inactive),
Cc1cc(C)c(NC(=O)C[N+](C)(C)CC(O)COc2cccc3ccccc23)c(C)c1 (stereo unspecified),-10.9% (inactive),
COc1ccc(S(=O)(=O)NC(C)C)cc1C(=O)NC1CCCCC1,5.65% (inactive),
COCCNc1ncnc2c1ncn2[C@H]1CN(Cc2ccc(OC)cc2)C[C@@H](CO)O1,17.4% (inactive),
Cc1ccc(C(=O)N2CCCC2)c(F)c1F,0% (inactive),
c1ccc(C[C@H]2CNCCN2CCC23CC4CC(CC(C4)C2)C3)cc1,,10 µM (active)
CCn1c(-c2cccnc2Cl)nc2cc(C)c(C)cc21,-15.5% (inactive),
O=C1c2ccccc2C(=O)C1c1ccccc1F,12.5% (inactive),
CCOC(=O)N1C(=O)C[C@](Sc2ccc(C)cc2)(C(=O)OC)[C@H]1c1ccccc1,5.79% (inactive),
FC(F)(F)c1cccc(Cc2noc(CN3CCC(N4CCCCC4)CC3)n2)c1,,5.62 µM (active)
COc1ccc(CN2CCn3ncc(C(=O)Nc4ccc(Cl)cc4Cl)c3C2=O)cc1,-16.2% (inactive),

Compound,"activity change, negative = inhibition",Potency
Cc1ccc([N+](=O)[O-])cc1S(=O)(=O)N1CCCN(C)CC1,-5.16% (inactive),
Cc1nc(C(F)(F)F)ccc1C(=O)N1CCC1(C)C(=O)NS(=O)(=O)c1ccccc1Cl (stereo unspecified),15.1% (inactive),
N#Cc1ccc(Oc2cc(C(F)(F)F)nc(-c3ccccn3)n2)cc1,-7.33% (inactive),
CCc1noc(C)c1C(=O)Nc1nc2ccc(OC)cc2s1,0.249% (inactive),
O=C(CC[C@H]1O[C@@H](n2ccc(=O)[nH]c2=O)[C@H](O)[C@@H]1O)N[C@H](Cc1ccccc1)C(=O)NCCCN1CCCC1=O,13.3% (inactive),
Clc1ccc(-c2cc(-c3ccccn3)on2)c(Cl)c1,,5.62 µM (active)
COc1ccc(C(=O)N(Cc2ccc(N(C)C)cc2)C2CCS(=O)(=O)C2)cc1 (stereo unspecified),11.2% (inactive),
CC(C)C[C@@H]1COc2cc(N3CCC[C@@H]3CO)ccc2S(=O)(=O)N1,26.8% (inactive),
Cc1ccc(OCC(O)CN2CCN(CC(O)COc3ccc(C)cc3Cl)CC2)c(Cl)c1 (stereo unspecified),3.12% (inactive),
CO[C@@H]1CN(C)C(=O)c2cc(NC(=O)Nc3cc(F)ccc3F)ccc2OC[C@H](C)N(C(=O)c2ccccn2)C[C@@H]1C,12.7% (inactive),
O=C(CSc1nnc2ccccn12)c1ccccc1,11.5% (inactive),
Cc1ccn2c(-c3csc(Nc4ccc(C(=O)O)cc4)n3)c(C)nc2c1,-7.71% (inactive),
Cc1nc(Nc2ccc3c(c2)OCCO3)c2nnn(Cc3ccccc3Cl)c2n1,,3.55 µM (active)
O=C(Nc1ccccc1N1CCCC1)c1ccc2ccccc2c1,4.76% (inactive),
CCOc1ccc(Cl)cc1-c1cc(C(=O)NCc2cccs2)[nH]n1,-27.5% (inactive),
Cc1ccc(C)c(OCC(=O)N2CCN(C(=O)c3ccco3)CC2)c1,0% (inactive),
CN(C)CCCN(C(=O)c1ccc(S(=O)(=O)N2CCCCCC2)cc1)c1nc2cc3c(cc2s1)OCCO3,,11.2 µM (active)
C[C@@H]1CN([C@H](C)CO)C(=O)c2cc(-c3ccc(F)cc3)cnc2O[C@H]1CN(C)C(=O)c1ccc(F)cc1,-8.66% (inactive),
COc1ccc(S(=O)(=O)N(C)C)cc1NC(=O)COC(=O)c1n[nH]c2ccccc12,26.5% (inactive),
